Assay results reported in article PMC11006913.

Key:
Test in all cases: PBM; 200 nM protein, PBS
Conditions in all cases: dsDNA, one strand shown
HOXA4 [1] = target: HOXA4 (Homo sapiens, UniProt Q00056 201-287, W262R)
HOXA4 [2] = target: HOXA4 (Homo sapiens, UniProt Q00056 201-287, R217L)
HOXA4 [3] = target: HOXA4 (Homo sapiens, UniProt Q00056 201-287)
HOXA4 [4] = target: HOXA4 (Homo sapiens, UniProt Q00056 201-287, W262F)
Sequence of HOXA4 (Homo sapiens, UniProt Q00056 201-287, W262F) (Q00056 201-287 W262F): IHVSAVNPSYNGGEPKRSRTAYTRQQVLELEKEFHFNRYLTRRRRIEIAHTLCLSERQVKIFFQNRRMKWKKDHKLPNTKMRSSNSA

Sequence of HOXA4 (Homo sapiens, UniProt Q00056 201-287) (Q00056 201-287): as the sequence (Q00056 201-287 W262F) above, with F62W counted along it
Sequence of HOXA4 (Homo sapiens, UniProt Q00056 201-287, W262R) (Q00056 201-287 W262R): as the sequence (Q00056 201-287 W262F) above, with F62R counted along it
Sequence of HOXA4 (Homo sapiens, UniProt Q00056 201-287, R217L) (Q00056 201-287 R217L): as the sequence (Q00056 201-287 W262F) above, with R17L, F62W counted along it

With AGGAGTCC the binding signal (HOXA4 [1]) was 9.98 upbm affinity estimate (log intensity, higher = more binding, comparable within an allelic series), the binding signal (HOXA4 [2]) was 9.79 upbm affinity estimate (log intensity, higher = more binding, comparable within an allelic series) and the binding signal (HOXA4 [3]) was 9.77 upbm affinity estimate (log intensity, higher = more binding, comparable within an allelic series). The binding signal (HOXA4 [4]) was 9.94 upbm affinity estimate (log intensity, higher = more binding, comparable within an allelic series).

With AGTAATTC the binding signal (HOXA4 [1]) was 10.4 upbm affinity estimate (log intensity, higher = more binding, comparable within an allelic series) and the binding signal (HOXA4 [3]) was 11.6 upbm affinity estimate (log intensity, higher = more binding, comparable within an allelic series).

With ACCTGCCG the binding signal (HOXA4 [1]) was 9.93 upbm affinity estimate (log intensity, higher = more binding, comparable within an allelic series), the binding signal (HOXA4 [2]) was 9.82 upbm affinity estimate (log intensity, higher = more binding, comparable within an allelic series) and the binding signal (HOXA4 [3]) was 9.98 upbm affinity estimate (log intensity, higher = more binding, comparable within an allelic series). For the same sequence, the binding signal (HOXA4 [4]) was 9.88 upbm affinity estimate (log intensity, higher = more binding, comparable within an allelic series).

ACCCTAGG was tested, and the binding signal (HOXA4 [1]) was 9.88 upbm affinity estimate (log intensity, higher = more binding, comparable within an allelic series), the binding signal (HOXA4 [2]) was 9.89 upbm affinity estimate (log intensity, higher = more binding, comparable within an allelic series) and the binding signal (HOXA4 [3]) was 9.97 upbm affinity estimate (log intensity, higher = more binding, comparable within an allelic series). The binding signal (HOXA4 [4]) was 9.92 upbm affinity estimate (log intensity, higher = more binding, comparable within an allelic series).

With ACCCGTAG the binding signal (HOXA4 [1]) was 9.8 upbm affinity estimate (log intensity, higher = more binding, comparable within an allelic series), the binding signal (HOXA4 [2]) was 9.7 upbm affinity estimate (log intensity, higher = more binding, comparable within an allelic series) and the binding signal (HOXA4 [3]) was 9.84 upbm affinity estimate (log intensity, higher = more binding, comparable within an allelic series). The binding signal (HOXA4 [4]) was 9.82 upbm affinity estimate (log intensity, higher = more binding, comparable within an allelic series).

For AACGAATT, the binding signal (HOXA4 [1]) was 10.3 upbm affinity estimate (log intensity, higher = more binding, comparable within an allelic series) and the binding signal (HOXA4 [3]) was 11.6 upbm affinity estimate (log intensity, higher = more binding, comparable within an allelic series).

With ACGTTAAT the binding signal (HOXA4 [1]) was 10.6 upbm affinity estimate (log intensity, higher = more binding, comparable within an allelic series), the binding signal (HOXA4 [2]) was 11.6 upbm affinity estimate (log intensity, higher = more binding, comparable within an allelic series) and the binding signal (HOXA4 [3]) was 12.9 upbm affinity estimate (log intensity, higher = more binding, comparable within an allelic series). For the same sequence, the binding signal (HOXA4 [4]) was 11 upbm affinity estimate (log intensity, higher = more binding, comparable within an allelic series).

In the case of CACCCTGG, the binding signal (HOXA4 [1]) is reported as 9.95 upbm affinity estimate (log intensity, higher = more binding, comparable within an allelic series), the binding signal (HOXA4 [2]) is reported as 9.74 upbm affinity estimate (log intensity, higher = more binding, comparable within an allelic series) and the binding signal (HOXA4 [3]) is reported as 9.78 upbm affinity estimate (log intensity, higher = more binding, comparable within an allelic series). For the same sequence, the binding signal (HOXA4 [4]) was 9.87 upbm affinity estimate (log intensity, higher = more binding, comparable within an allelic series).

GGACTCCC was tested, and the binding signal (HOXA4 [1]) was 9.88 upbm affinity estimate (log intensity, higher = more binding, comparable within an allelic series), the binding signal (HOXA4 [2]) was 9.72 upbm affinity estimate (log intensity, higher = more binding, comparable within an allelic series) and the binding signal (HOXA4 [3]) was 9.84 upbm affinity estimate (log intensity, higher = more binding, comparable within an allelic series). The binding signal (HOXA4 [4]) was 9.79 upbm affinity estimate (log intensity, higher = more binding, comparable within an allelic series).

With CAGACCTC the binding signal (HOXA4 [1]) was 9.86 upbm affinity estimate (log intensity, higher = more binding, comparable within an allelic series), the binding signal (HOXA4 [2]) was 9.83 upbm affinity estimate (log intensity, higher = more binding, comparable within an allelic series) and the binding signal (HOXA4 [3]) was 9.81 upbm affinity estimate (log intensity, higher = more binding, comparable within an allelic series). For the same sequence, the binding signal (HOXA4 [4]) was 9.9 upbm affinity estimate (log intensity, higher = more binding, comparable within an allelic series).

CAGGGGGA was tested, and the binding signal (HOXA4 [1]) was 9.68 upbm affinity estimate (log intensity, higher = more binding, comparable within an allelic series), the binding signal (HOXA4 [2]) was 9.64 upbm affinity estimate (log intensity, higher = more binding, comparable within an allelic series) and the binding signal (HOXA4 [3]) was 9.87 upbm affinity estimate (log intensity, higher = more binding, comparable within an allelic series). The binding signal (HOXA4 [4]) was 9.7 upbm affinity estimate (log intensity, higher = more binding, comparable within an allelic series).

AGTCCTTC was tested, and the binding signal (HOXA4 [1]) was 9.96 upbm affinity estimate (log intensity, higher = more binding, comparable within an allelic series), the binding signal (HOXA4 [2]) was 9.81 upbm affinity estimate (log intensity, higher = more binding, comparable within an allelic series) and the binding signal (HOXA4 [3]) was 9.61 upbm affinity estimate (log intensity, higher = more binding, comparable within an allelic series). The binding signal (HOXA4 [4]) was 9.89 upbm affinity estimate (log intensity, higher = more binding, comparable within an allelic series).

GATTTATA was tested, and the binding signal (HOXA4 [1]) was 10.4 upbm affinity estimate (log intensity, higher = more binding, comparable within an allelic series) and the binding signal (HOXA4 [3]) was 11.4 upbm affinity estimate (log intensity, higher = more binding, comparable within an allelic series).

TAAAATTA was tested, and the binding signal (HOXA4 [1]) was 10.3 upbm affinity estimate (log intensity, higher = more binding, comparable within an allelic series) and the binding signal (HOXA4 [3]) was 12.2 upbm affinity estimate (log intensity, higher = more binding, comparable within an allelic series).

With AGGGCGAG the binding signal (HOXA4 [1]) was 9.83 upbm affinity estimate (log intensity, higher = more binding, comparable within an allelic series), the binding signal (HOXA4 [2]) was 9.74 upbm affinity estimate (log intensity, higher = more binding, comparable within an allelic series) and the binding signal (HOXA4 [3]) was 9.74 upbm affinity estimate (log intensity, higher = more binding, comparable within an allelic series). For the same sequence, the binding signal (HOXA4 [4]) was 9.91 upbm affinity estimate (log intensity, higher = more binding, comparable within an allelic series).

With CCAGCGGG the binding signal (HOXA4 [1]) was 9.83 upbm affinity estimate (log intensity, higher = more binding, comparable within an allelic series), the binding signal (HOXA4 [2]) was 9.65 upbm affinity estimate (log intensity, higher = more binding, comparable within an allelic series) and the binding signal (HOXA4 [3]) was 9.72 upbm affinity estimate (log intensity, higher = more binding, comparable within an allelic series). For the same sequence, the binding signal (HOXA4 [4]) was 9.76 upbm affinity estimate (log intensity, higher = more binding, comparable within an allelic series).

GTCTATAA was tested, and the binding signal (HOXA4 [1]) was 10.4 upbm affinity estimate (log intensity, higher = more binding, comparable within an allelic series) and the binding signal (HOXA4 [3]) was 11.4 upbm affinity estimate (log intensity, higher = more binding, comparable within an allelic series).

CTCCCACC was tested, and the binding signal (HOXA4 [1]) was 9.83 upbm affinity estimate (log intensity, higher = more binding, comparable within an allelic series), the binding signal (HOXA4 [2]) was 9.72 upbm affinity estimate (log intensity, higher = more binding, comparable within an allelic series) and the binding signal (HOXA4 [3]) was 9.74 upbm affinity estimate (log intensity, higher = more binding, comparable within an allelic series). The binding signal (HOXA4 [4]) was 9.88 upbm affinity estimate (log intensity, higher = more binding, comparable within an allelic series).

CCTCCAGC was tested, and the binding signal (HOXA4 [1]) was 9.79 upbm affinity estimate (log intensity, higher = more binding, comparable within an allelic series), the binding signal (HOXA4 [2]) was 9.82 upbm affinity estimate (log intensity, higher = more binding, comparable within an allelic series) and the binding signal (HOXA4 [3]) was 9.83 upbm affinity estimate (log intensity, higher = more binding, comparable within an allelic series). The binding signal (HOXA4 [4]) was 9.76 upbm affinity estimate (log intensity, higher = more binding, comparable within an allelic series).

For AGCTCCCC, the binding signal (HOXA4 [1]) was 9.71 upbm affinity estimate (log intensity, higher = more binding, comparable within an allelic series), the binding signal (HOXA4 [2]) was 9.69 upbm affinity estimate (log intensity, higher = more binding, comparable within an allelic series) and the binding signal (HOXA4 [3]) was 9.78 upbm affinity estimate (log intensity, higher = more binding, comparable within an allelic series). For the same sequence, the binding signal (HOXA4 [4]) was 9.81 upbm affinity estimate (log intensity, higher = more binding, comparable within an allelic series).

With GACCCCCC the binding signal (HOXA4 [1]) was 9.49 upbm affinity estimate (log intensity, higher = more binding, comparable within an allelic series), the binding signal (HOXA4 [2]) was 9.56 upbm affinity estimate (log intensity, higher = more binding, comparable within an allelic series) and the binding signal (HOXA4 [3]) was 9.7 upbm affinity estimate (log intensity, higher = more binding, comparable within an allelic series). For the same sequence, the binding signal (HOXA4 [4]) was 9.59 upbm affinity estimate (log intensity, higher = more binding, comparable within an allelic series).

With CATGATTA the binding signal (HOXA4 [1]) was 10.4 upbm affinity estimate (log intensity, higher = more binding, comparable within an allelic series), the binding signal (HOXA4 [2]) was 11.4 upbm affinity estimate (log intensity, higher = more binding, comparable within an allelic series) and the binding signal (HOXA4 [3]) was 12.6 upbm affinity estimate (log intensity, higher = more binding, comparable within an allelic series). For the same sequence, the binding signal (HOXA4 [4]) was 10.8 upbm affinity estimate (log intensity, higher = more binding, comparable within an allelic series).

CAATCACG was tested, and the binding signal (HOXA4 [1]) was 10.3 upbm affinity estimate (log intensity, higher = more binding, comparable within an allelic series), the binding signal (HOXA4 [2]) was 10.8 upbm affinity estimate (log intensity, higher = more binding, comparable within an allelic series) and the binding signal (HOXA4 [3]) was 11.2 upbm affinity estimate (log intensity, higher = more binding, comparable within an allelic series). For the same sequence, the binding signal (HOXA4 [4]) was 10.5 upbm affinity estimate (log intensity, higher = more binding, comparable within an allelic series).

With CAATTTAG the binding signal (HOXA4 [1]) was 10.5 upbm affinity estimate (log intensity, higher = more binding, comparable within an allelic series) and the binding signal (HOXA4 [3]) was 12.1 upbm affinity estimate (log intensity, higher = more binding, comparable within an allelic series).
